Pf growth 48h: inhibits P. falciparum growth in the first generation, 48 h; P. falciparum luciferase growth in erythrocytes, 48 h; Potency, µM (titrated, usually from 28.7 µM), most hits filed as inhibitors; actives 5.9% (n = 310,000); AID 504832; active = well fitted inhibition curve with a large enough effect; inconclusive = small, poorly fitted or top-dose-only effect, or another doubt; inactive = no such curve, though single readings can be large or run the other way
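In quantitative HTS format, infected erythrocytes bearing luciferase-reporter parasites were treated for a single generation at 37 C. Luminescence after adding detection reagent served as the growth measure.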
NS1 inh: inhibitors of influenza NS1 protein function | Potency, µM (series often up to 46.1 µM) | actives 0.4% (n = 270,000); also: actives are rising curves; nearly all actives have a fitted effect of over 50% in size
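S. cerevisiae expressing influenza A NS1, grown in glucose, washed, then diluted 1:100 into pH 6.0 -URA galactose medium with 23 nl compound. Growth recovery read as OD600; NS1-free strain serves as control.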
Pf growth 96h: inhibits malaria parasite growth, 96 h; P. falciparum luciferase reporter growth, 96 h; Potency, µM (highest dose often 28.7 µM), usual class: inhibitors; actives 6.9% (n = 320,000); active = well fitted inhibition curve with a large enough effect; inconclusive = small, poorly fitted or top-dose-only effect, or another doubt; inactive = no such curve, though single readings can be large or run the other way
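P. falciparum expressing integrated firefly luciferase grown in erythrocytes (2% hematocrit, 0.05% parasitemia final) with compounds for 96 hours at 37 C, 5% CO2. Growth inhibition read as loss of luminescence after adding luciferase detection reagent.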
SARS PLpro yeast: SARS-CoV PLP inhibition in yeast. actives 0.19% (n = 330,000). S. cerevisiae expressing SARS-CoV PLpro, growth rescue. Potency, µM (doses to about 32.9 µM), hits mostly activators; also: nearly all actives have a fitted effect of over 55% in size
Large screens that a line does not name were inactive. Hits are enriched below; roughly 10% of the tested compounds scored in any of these assays. Unless noted, calls follow the shape of the full dose curve.

CCCCCCCNC(=O)C1(CC2CC(c3ccc(Cl)cc3)=NO2)CCN(C(=O)OC(C)(C)C)CC1 (configuration not stated)	Pf growth 48h inconclusive, NS1 inh inconclusive, Pf growth 96h 5.2µM
COc1ccc(CCNC(=O)C/C(C)=N/NC(=O)c2ccc([N+](=O)[O-])cc2Cl)cc1OC	none
CC(C)CCNC(=O)C(c1ccc(O)cc1)N(Cc1cccs1)C(=O)C1COc2ccccc2O1 (configuration not stated)	Pf growth 48h inconclusive, NS1 inh inconclusive
Cc1nc(N2CCOCC2)nc(OC(C)C)c1[N+](=O)[O-]	none
Cc1nn(-c2ccccc2)c2sc(C(=O)O)cc12	none (no result: Pf growth 96h)
O=C1NCC(=O)N2C(c3ccccc3)c3[nH]c4ccccc4c3C[C@@H]12 (some centres not stated)	none
COc1cc2c(cc1OC)CN(Cc1cc(=O)oc3cc(C)c(C)cc13)CC2	Pf growth 48h inconclusive, Pf growth 96h inconclusive
Cc1c(C)n(C)c2ccc(C(=O)NCCCN3CCCCC3C)cc12 (configuration not stated)	Pf growth 96h 6.57µM
Cc1cc(NC(=O)c2ccc3nc(-c4ccccc4)c(-c4ccccc4)nc3c2)no1	Pf growth 48h 5.2µM, Pf growth 96h 4.7µM
COc1ccc(C(C(=O)NCC2CCCO2)N(C(=O)c2snc(C(N)=O)c2N)c2ccc(C)cc2)cc1OC (configuration not stated)	Pf growth 48h 10µM, Pf growth 96h 13µM
COc1ccc(OC)c(/C(O)=C/C(=O)C(=O)Nc2ccccc2OC)c1	Pf growth 96h 15µM (no result: Pf growth 48h)
O=C(NCc1ccco1)c1ccc(Cl)c(S(=O)(=O)N2CCCC2)c1	Pf growth 48h 9.3µM, Pf growth 96h 2.6µM (no result: NS1 inh)
Cc1ccc(CN2CCSc3ccc(C(=O)NCCCN4CCOCC4)cc32)cc1	Pf growth 48h inconclusive
CCN(CC)CCCN(c1ccccc1)C1Cc2ccccc2C1	Pf growth 48h 1.9µM, Pf growth 96h inconclusive (no result: NS1 inh, SARS PLpro yeast)
COc1ccc(-c2csc3ncnc(N4CCN(c5ccc(OC)cc5)CC4)c23)cc1	Pf growth 48h inconclusive, Pf growth 96h 13µM
CC(NC(=O)c1cc2c(=O)n(C)c3ccccc3c2n1C)c1ccc2c(c1)OCCO2 (configuration not stated)	none (no result: Pf growth 48h, Pf growth 96h, SARS PLpro yeast)
c1ccc(Nc2ccccn2)cc1	none (no result: Pf growth 96h)
CCOC(=O)c1c(-c2ccccc2)c2cc(OC)ccc2n1CCCN(C)C	Pf growth 48h 9.3µM
COc1ccc(CNc2nccs2)cc1OC	Pf growth 96h 11.7µM
O=C(NCC1CCCO1)c1cccc(S(=O)(=O)N2CCOCC2)c1 (configuration not stated)	Pf growth 96h inconclusive
CCN1C(=O)[C@@H]2Cc3c([nH]c4ccccc34)C(c3cc(OC)c(OC)c(OC)c3)N2C1=S (some centres not stated)	Pf growth 48h inconclusive, Pf growth 96h inconclusive
COc1ccc(N(CC(=O)N2CCCCCC2)S(=O)(=O)c2ccccc2[N+](=O)[O-])c(OC)c1	Pf growth 48h 12µM
COc1ccc(CNC(=O)CN2C(=O)COc3ccc(S(=O)(=O)N4CCOCC4)cc32)cc1	Pf growth 96h inconclusive
CCOC(=O)c1ccc(NC(=O)c2nc[nH]c2C(=O)N[C@@H](CC(C)C)C(=O)OC(C)(C)C)cc1	Pf growth 48h 7.4µM, Pf growth 96h 9.3µM
CCc1ccc(OC)c(-c2csc(N)n2)c1	Pf growth 96h 11.7µM
O=C(Nc1cccc(C(F)(F)F)c1)C(Sc1ncnc2ccccc12)c1ccccc1 (configuration not stated)	Pf growth 48h 7.4µM, Pf growth 96h inconclusive
COc1cc(/C=N/Nc2ccccc2)ccc1O	Pf growth 48h inconclusive, Pf growth 96h 10.4µM
CCCCN(C(=O)c1c(-c2ccccc2)noc1C)c1c(N)n(CCC)c(=O)[nH]c1=O	none (no result: Pf growth 48h, NS1 inh, Pf growth 96h)
Cc1cccc(N2CCN(Cc3nc(-c4ccc(F)cc4F)oc3C)CC2)n1	Pf growth 96h 10µM
CCOC(=O)C1(Cc2cccc(Cl)c2)CCCN(C(=O)c2c(CC)noc2C)C1 (configuration not stated)	Pf growth 48h inconclusive, Pf growth 96h inconclusive
NC(=O)c1ccc(NC(=O)CN2CCN(c3ccc(Cl)cc3)CC2)cc1	Pf growth 96h 12µM (no result: NS1 inh)
Cc1c(C(c2ccc(F)cc2)c2c(C)n(C)n(-c3ccccc3)c2=O)c(=O)n(-c2ccccc2)n1C	Pf growth 96h inconclusive
Fc1ccc(CNC(=S)Nc2ccc(Cl)cc2Cl)cc1	Pf growth 48h inconclusive
Cc1ccc(C(=O)N2CC(=O)Nc3ccc(C)cc3C2c2ccccc2)cc1 (configuration not stated)	Pf growth 48h inconclusive
CCCCOCCCN1CC(=O)N2[C@@H](Cc3c([nH]c4ccccc34)C2(C)C)C1=O	Pf growth 48h inconclusive, Pf growth 96h 9.28µM
COc1ccc(Br)cc1CNc1ccc(N2CCOCC2)cc1	Pf growth 48h inconclusive
Cc1cc(C)c(C#N)c(SCC(=O)NC(C)(C)C)n1	Pf growth 96h 7.4µM (no result: Pf growth 48h)
N#CC1(NC(=O)COC(=O)/C=C/c2ccc3ccccc3n2)CCCCC1	Pf growth 96h inconclusive
CCOC(=O)Cc1csc(NC(=O)CSc2nc(=O)[nH]c3c2CCC3)n1	none (no result: NS1 inh)
O=C(CN(C(=O)CCC(=O)Nc1ccccn1)c1ccc(F)cc1)NCc1ccco1	NS1 inh inconclusive, Pf growth 96h inconclusive
Oc1ccc(C(O)CNCCCCCCNCC(O)c2ccc(O)c(O)c2)cc1O (configuration not stated)	Pf growth 48h 7.6µM, Pf growth 96h 12µM (no result: NS1 inh, SARS PLpro yeast)
COc1cccc(-n2c(=O)n(Cc3ccccc3)c(=O)c3[nH]cnc32)c1	none
CCN(C(=O)CSc1cc(C)c2ccccc2n1)C1CCS(=O)(=O)C1 (configuration not stated)	Pf growth 96h inconclusive (no result: NS1 inh)
COc1ccc(CNC(=O)CN2C(=O)COc3ccc(S(=O)(=O)N4CCC(C)CC4)cc32)cc1	Pf growth 96h 13.1µM
Cc1ccc(NS(=O)(=O)c2cc(C(=O)NCCSc3ccc(C)cc3)ccc2C)cc1	Pf growth 48h inconclusive, Pf growth 96h 12µM
Cc1cc(Cl)nc2ccc(Cc3ccc4nc(Cl)cc(C)c4c3)cc12	Pf growth 48h 2.62µM, Pf growth 96h inconclusive
Cc1ccc[n+](CC(=O)Nc2ccc(N(C)C)cc2)c1	Pf growth 96h 5.22µM
CC(C)(C)c1ccccc1NC(=O)c1c(O)c2cccc3c2n(c1=O)CC3	Pf growth 48h inconclusive
CN(CC(=O)Nc1ccc(F)cc1)C(=O)CN1C(=O)c2cccc([N+](=O)[O-])c2C1=O	Pf growth 96h inconclusive (no result: NS1 inh)
COc1cccc(CNc2ccc(N3CCC(C)CC3)cc2)c1OC	Pf growth 48h 1.9µM, Pf growth 96h inconclusive
Cc1c(N(CC(=O)O)S(=O)(=O)c2ccccc2)c(=O)n(-c2ccccc2)n1C	Pf growth 96h 4.7µM
N#Cc1c(N)nc(SCC(=O)OCc2ccccc2)c(C#N)c1-c1ccco1	Pf growth 48h inconclusive, Pf growth 96h 4.1µM
O=C(CN1C(=O)NC2(CCCC2)C1=O)N1CCN(c2ccccc2O)CC1	none (no result: NS1 inh)
CCNC(=S)N1CCN(CC)CC1	none
CC(C)CNC(=O)[C@@H]1CSC2c3ccccc3C(=O)N21 (some centres not stated)	none
CC(=O)c1c(C(C)=O)c(C)n(C2CCCCC2)c1C	Pf growth 96h 1.47µM
CC1CCCCC1NC(=O)Cc1ccc(S(=O)(=O)N2CCOCC2)s1 (configuration not stated)	Pf growth 48h inconclusive, Pf growth 96h 12µM (no result: NS1 inh)
CCN1C(=O)c2ccccc2Sc2ccc(C(=O)NCCN3CCOCC3)cc21	NS1 inh inconclusive, Pf growth 96h inconclusive
NSc1nc(N)c2nc(-c3ccccc3)c(-c3ccccc3)nc2n1	Pf growth 96h inconclusive
CC(=O)c1ccc(NC(=O)/C(=C\c2ccc(F)cc2)NC(=O)c2ccco2)cc1	none
